Assay results from PubChem BioAssay (NCI).
The panel holds about 83,000 compounds, 20% with a hit somewhere; the sample as a whole holds those more often.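 Note: values are percent growth. 100 is the growth of untreated cells, values between 100 and 0 indicate rising inhibition; between -100 and 0 indicates cell death.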 Unmarked numbers belong to inactive results. The source made the active and inactive calls. How the source made its calls: active means growth percent below 10; inactive means the rest.

Key:
Test in all cases: NCI-60 one-dose screen, 48 h (100 = growth as untreated, 0 = no growth, -100 = all killed)
Conditions in all cases: 10 µM
NCI-H23 lung = system: NCI-H23 lung
NCI-H226 lung = system: NCI-H226 lung
NCI-H322M lung = system: NCI-H322M lung
HOP-62 NSCLC = system: HOP-62 NSCLC
NCI-H460 lung = system: NCI-H460 lung
NCI-H522 lung = system: NCI-H522 lung
A549/ATCC NSCLC = system: A549/ATCC NSCLC
786-0 renal = system: 786-0 renal
COLO 205 colon = system: COLO 205 colon

| Structure (SMILES) | growth (NCI-H23 lung) [%] | growth (NCI-H226 lung) [%] | growth (NCI-H322M lung) | growth (HOP-62 NSCLC) | growth (NCI-H460 lung) | growth (NCI-H522 lung) | growth (A549/ATCC NSCLC) | growth (786-0 renal) | growth (COLO 205 colon) |
| --- | --- | --- | --- | --- | --- | --- | --- | --- | --- |
| CN(C)CCN(Cc1ccccc1)c1ccccc1 | 99.8 | 109 | 110% | 107% | 104% | 104% | 106% | 105% | 118% |
| Cc1cccc([N+](=O)[O-])c1Cl | 96.4 | 98.2 | 105% | 103% | 108% | 116% | 104% | 102% | 109% |
| Cc1cc(N2CCC(N3CCCC3)CC2)nc(/N=C(\N)Nc2ccc(Cl)c(Cl)c2)n1 | 56.8 | 84.6 | -30.6% (active) | -8.02% (active) | -67.8% (active) | -66.4% (active) | -22.1% (active) | -54.3% (active) | -82.3% (active) |
| O=C(Cc1ccccc1)Cc1ccccc1 | 103 | 100 | 104% | 110% | 102% | 97% | 96% | 95.2% | 110% |
| Clc1ccc(-c2n[nH]c3c2Cc2ccccc2-3)cc1Cl | 84.6 | 94.4 | 91.6% | 95.1% | 105% | -7.44% (active) | 37.5% | 104% | 115% |
| C#Cc1cccc(NC(=O)c2ccc(Cl)cc2Cl)c1 | 102 | 104 | 98.3% | 108% | 105% | 74.4% | 48.7% | 99.9% | 128% |
| NCC(=O)CCC(=O)O | 93.8 | 99.2 | 107% | 99.1% | 115% | 107% | 99.1% | 103% | 116% |
| Nc1ccc(N=Nc2ccc(O)cc2)c(N)n1 | 91.2 | 75.8 | 97.4% | 99.7% | 84.1% | 47% | 69.2% | 65.3% | 109% |
| O=C(/C=C\c1ccc(O)cc1)c1ccccc1 | 102 | 107 | 101% | 110% | 113% | -31.4% (active) | 94.2% | 97.8% | 98% |
| Cc1ccc(Cl)cc1N1C(=O)CC(Sc2ccccc2N)C1=O (stereo not given) | 101 | 103 | 127% | 94.2% | 111% | 97% | 88.6% | 106% | 110% |
| CC(=O)Nc1cccc(NC(C)=O)n1 | 128 | 103 | 104% | 101% | 104% | 100% | 108% | 101% | 123% |
| Cc1ccc(C(=O)N/N=C/c2ccc3c(c2)OCO3)cc1 | 91 | 101 | 98.8% | 97.5% | 96.6% | 80.9% | 97.7% | 99.8% | 113% |
| COc1cc(C(=O)NC(=S)Nc2ccc3ccccc3c2)cc(OC)c1OC | 82.5 | 88.9 | 101% | 95.8% | 107% | -23.4% (active) | 89.7% | 116% | 84.2% |
| O=c1[nH]cc(Cl)cc1O | 96.4 | 95.5 | 97.1% | 103% | 94.1% | 60.7% | 75.2% | 101% | 112% |
| CCc1ccc(/C(C#N)=C/C=C/c2ccccc2)cc1 | 33.4 | 67.3 | 32.7% | 34.4% | 13.7% | -39.4% (active) | 28.7% | 63.2% | -15% (active) |
| CCCCC(=O)c1ccc(OC)cc1 | 99.7 | 99.7 | 111% | 112% | 104% | 91.2% | 97.4% | 96.2% | 118% |
| CCOC(=O)Nc1cc2c(c(N)n1)N=C(c1ccccc1)CO2 | 34.8 | 39.6 | 15.3% | 50% | 8.86% (active) | -13.9% (active) | 23.3% | 39.1% | 6.19% (active) |
| O=C(CCl)N1CCN(C/C=C/c2ccccc2)CC1 | 101 | 79.8 | 109% | 97.2% | 98.1% | -80.4% (active) | 108% | 101% | 108% |
| O=C(Nc1cccc(NC(=O)Nc2cc(C(F)(F)F)ccc2Cl)c1)Nc1cc(C(F)(F)F)ccc1Cl | 20.4 | 34.3 | 38% | 21.8% | 4.58% (active) | -27.7% (active) | 11.6% | 51.7% | 1.37% (active) |
| O=C1Cc2cc(O)ccc2O1 | 111 | 103 | 94.5% | 101% | 111% | 88.4% | 98.7% | 103% | 117% |
